Source: PubChem
HCMV inh: qHTS Assay for inhibitors of the human cytomegalovirus (HCMV). activity change, negative = inhibition, % at 57.5 µM. hit rate 4.5% among 410,000. AID 1259415, 2018. HFF cells, HCMV-luciferase reporter, 72 h; stronger effect = lower value; in the data active = activity change below about -60%; inconclusive = no clear call, values can overlap the other calls; inactive = above about -39%
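Screen run at 2 compound doses on HFFs infected with reporter HCMV, MOI 1 PFU/cell. Luciferase activity from cell lysates at 72 h post infection gave inhibition relative to buffer-only and Salinomycin wells.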
FMDV inh: High Throughput Screening for Foot and Mouth Disease Virus Antivirals; FMDV antiviral cell-based qHTS; Potency, µM (top dose mostly 57.9 µM), hits mostly inhibitors; hit rate 1.2% among 410,000; calls by dose curve; tested in HEK293T cells; also: read-out not given here; nearly all actives have a fitted effect of over 45% in size
LASV entry inh: qHTS for Inhibitors of binding or entry into cells for Lassa Virus | Lassa virus pseudotype entry inhibition, cell reporter | Potency, µM (series often up to 37.9 µM), actives largely listed as inhibitors | hit rate 1.2% among 300,000; calls by dose curve; tested in HEK293 cells; also: nearly all actives have a fitted effect of over 50% in size
SARS PLP yeast: qHTS of Yeast-based Assay for SARS-CoV PLP. S. cerevisiae expressing SARS-CoV PLpro, growth rescue. Potency, µM (series often up to 32.9 µM), hits mostly activators. hit rate 0.19% among 330,000. AID 485353, 2010; calls by dose curve; also: nearly all actives have a fitted effect of over 55% in size
Marburg entry inh: qHTS for inhibitors of binding or entry into cells for Marburg Virus. Marburg virus pseudotyped entry inhibition, cell reporter. Potency, µM (highest dose often 37.8 µM), usual class: inhibitors. hit rate 1.8% among 300,000; calls by dose curve; tested in HEK293 cells
HCV inhibitor: qHTS Assay for Inhibitors of Hepatitis C Virus (HCV); Huh7.5.1 HCVcc-Cre infection, luciferase reporter, 44 h; Potency, µM (highest dose often 41.8 µM), hits mostly inhibitors; hit rate 3.4% among 340,000; AID 651820, 2012; active = well fitted inhibition curve with a large enough effect; inconclusive = small, poorly fitted or top-dose-only effect, or another doubt; inactive = no such curve, though single readings can be large or run the other way
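After 44 h co-culture of compound, cells and HCVcc-Cre (~0.5 moi), substrate is added for 15 min at room temperature and luciferase measured over 15 sec. Cells were seeded at 1,000/well and pre-cultured 4 h.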
Hits are given with their value; [ ] = dose if it differs, or a comment. Compounds with a hit are over-represented: about 8% of the library has one in this group of screens.

O=C(Cn1c(=O)c2sccc2n(Cc2ccc([N+](=O)[O-])cc2)c1=O)NCCc1ccccc1 was read as HCMV inh -72.8, FMDV inh inconclusive, LASV entry inh inconclusive, SARS PLP yeast inactive, Marburg entry inh inconclusive and HCV inhibitor inconclusive.
`C(=N\Nc1ccc2nncn2n1)/c1ccccn1` gave HCMV inh -87.4, FMDV inh inactive, LASV entry inh inconclusive, SARS PLP yeast inactive, Marburg entry inh inconclusive and HCV inhibitor inactive.
`CCSC1(SCC)N=C(N)C2(C#N)C(c3ccccc3)NC3=C(CCC3)C12C#N` (stereo not given) gave HCMV inh inactive, FMDV inh inactive, LASV entry inh inactive, SARS PLP yeast inactive, Marburg entry inh inactive and HCV inhibitor inactive.
For Cc1cc(Nc2cccc(C(F)(F)F)c2)nc2ccc(NC(=O)c3cncc(Br)c3)cc12 the results were HCMV inh inconclusive, FMDV inh 32µM and LASV entry inh inactive.
For CCCCN1CCCc2cc(CN(CCCN3CCOCC3)C(=O)Nc3ccc(CC)cc3)ccc21 the results were HCMV inh inactive, FMDV inh inconclusive and LASV entry inh inactive.
O=C(N/N=C/c1ccc(Cl)cc1Cl)c1ccc2nc[nH]c2c1 was read as HCMV inh inactive, FMDV inh inactive, SARS PLP yeast inactive and HCV inhibitor inactive.
For Nc1cc2c(cc1[N+](=O)[O-])-c1ccccc1C2=NO the results were HCMV inh -68, FMDV inh inactive, LASV entry inh inconclusive, Marburg entry inh inconclusive and HCV inhibitor inconclusive.
`CCOC(=O)Cn1c(CN(C)Cc2ccccc2)nc2c1c(=O)n(C)c(=O)n2C` gave HCMV inh inactive, FMDV inh 14.1µM, LASV entry inh inactive, Marburg entry inh inactive and HCV inhibitor inconclusive.
`COc1ccc(N2C(=O)CC(Sc3ncn[nH]3)C2=O)c(OC)c1` (stereo not given) gave HCMV inh -98.2, FMDV inh inactive, LASV entry inh inactive, SARS PLP yeast inactive, Marburg entry inh inactive and HCV inhibitor 15.8µM.
`CCCNC(=O)C1(C)CCCN(Cc2ccccc2Cl)C1` (stereo not given) gave HCMV inh -77 and FMDV inh inactive.
Screening CCOC(=O)c1ccc(NC(=O)c2ccc(CN3CCOCC3)cc2)cc1 returned HCMV inh inconclusive, FMDV inh 25µM, LASV entry inh inconclusive, SARS PLP yeast inactive, Marburg entry inh inconclusive and HCV inhibitor inconclusive.
Screening CCOc1ccc(NC(=O)CSCC(=O)O)cc1 returned HCMV inh inactive, FMDV inh inactive, LASV entry inh inactive, SARS PLP yeast inconclusive, Marburg entry inh inactive and HCV inhibitor inactive.
Screening O=C(O)c1ccc2c(c1)N(Cc1cccc(F)c1)C(=O)CS2 returned HCMV inh -100, FMDV inh inactive, SARS PLP yeast inactive and HCV inhibitor inactive.
`COc1ccc(CNC(=O)N2CCN(c3cccc(Cl)c3)CC2)cc1OC` gave HCMV inh inactive, FMDV inh inconclusive, SARS PLP yeast inactive, Marburg entry inh inactive and HCV inhibitor inconclusive.
Screening Cn1cc(C(=O)NCc2ccccc2)c2ccccc21 returned HCMV inh inactive, FMDV inh inactive, LASV entry inh inactive, SARS PLP yeast inactive, Marburg entry inh inconclusive and HCV inhibitor inactive.
O=C(CCSc1nc(-c2ccc3c(c2)OCO3)cc(C(F)(F)F)n1)NCc1ccccc1 was read as HCMV inh inactive, FMDV inh inactive, LASV entry inh inactive, SARS PLP yeast inactive, Marburg entry inh inconclusive and HCV inhibitor inconclusive.
Screening O=C(NCCCN1CCOCC1)c1cc2c([nH]c3ccccc32)c(-c2cccc(Br)c2)n1 returned HCMV inh inactive, FMDV inh inconclusive, SARS PLP yeast inactive and HCV inhibitor inconclusive.
For COC(=O)N[C@@H](c1ccco1)[C@]1(C(C)=O)CCCC1=O the results were Marburg entry inh inactive.
Cc1nn(CC(=O)NCc2ccc(N(C)C)cc2)c(=O)c2nn(-c3ccccc3)c(C)c12 was read as HCMV inh inactive, FMDV inh inactive and LASV entry inh inactive.
O=C(NCC(c1ccco1)S(=O)(=O)c1cccs1)c1ccc(C(F)(F)F)cc1 (stereo not given) was read as HCMV inh inactive, FMDV inh inactive and LASV entry inh inactive.
For COc1ccc(Cn2c(=O)c3ccccc3n3c(-c4cccc(OC)c4OC)nnc23)cc1 the results were HCMV inh -89.2, FMDV inh inactive, LASV entry inh inactive and Marburg entry inh inactive.
CC(=O)c1ccc(NC(=O)c2c3c(nc4ccccc24)C(=O)N(C2CCCCC2)C3)cc1 was read as HCMV inh inactive, FMDV inh inactive and LASV entry inh inactive.
`COc1cc(C(=O)NC2CCN(C)CC2)ccc1Nc1ncc2c(n1)N(Cc1ccccc1)CCC(=O)N2C` gave HCMV inh -76, FMDV inh inactive and HCV inhibitor inactive[8.37 µM].
Cc1ccc2ccc(C(Nc3ccccc3)c3ccc(Cl)cc3)c(O)c2n1 (stereo not given) was read as HCMV inh inconclusive and FMDV inh inactive.
`COc1ccc(CNC(=O)CS(=O)(=O)c2cccc3nsnc23)cc1` gave HCMV inh inactive, FMDV inh inactive and LASV entry inh inactive.
CCCCn1c2c(c(=N)c3ccccc31)CCC2 was read as HCMV inh inactive, FMDV inh inactive, LASV entry inh inactive, SARS PLP yeast inactive, Marburg entry inh inactive and HCV inhibitor inactive.
Screening COc1ccccc1N(C)S(=O)(=O)c1ccc(C(=O)Nc2nc(C)c(C(C)=O)s2)cc1 returned HCMV inh inactive, FMDV inh inconclusive, SARS PLP yeast inactive and HCV inhibitor inactive.
CCC1Oc2ccccc2N(CC(=O)NCc2ccccc2)C1=O (stereo not given) was read as HCMV inh inactive, FMDV inh inactive and LASV entry inh inconclusive.
`CCN1CCN(CCCNC(=O)c2ccc3c(c2)N(Cc2ccccc2)CCS3)CC1` gave HCMV inh inactive, FMDV inh inactive, SARS PLP yeast inactive and HCV inhibitor 10µM.
`Cc1ccc2oc(C(=O)Nc3c(C(=O)Nc4ccccc4)oc4ccccc34)cc(=O)c2c1` gave HCMV inh inactive, FMDV inh inconclusive, LASV entry inh inactive and Marburg entry inh inactive.
Cc1ccc(C(=O)NNC(=O)CCC(=O)Nc2cc(C)on2)cc1 was read as HCMV inh inactive, FMDV inh inactive, LASV entry inh inactive, SARS PLP yeast inactive, Marburg entry inh inactive and HCV inhibitor inactive.
Screening O=C(Nc1cccc(S(=O)(=O)N2CCCCC2)c1)c1ccc(OCC2CCCO2)cc1 (stereo not given) returned HCMV inh -66, FMDV inh inconclusive, LASV entry inh inconclusive, SARS PLP yeast inactive, Marburg entry inh inconclusive and HCV inhibitor inconclusive.
For Cc1cccc(CSCc2ccc(C(=O)NC(C)C)o2)c1 the results were HCMV inh inactive, FMDV inh inconclusive, SARS PLP yeast inactive and HCV inhibitor 12.6µM.
